These results are taken from ChEMBL document CHEMBL1961873, “Compounds: GSK PKIS; Assays: Nanosyn kinase panel” (2012).

In assay [1] the target is Ribosomal protein S6 kinase alpha-6 (Homo sapiens) (UniProt Q9UK32). The settings on record: at 1 µM.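 Note: each value is a mean inhibition of RSK4 from a GSK PKIS panel screen.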
The target of assay [2] is T1, Serine/threonine-protein kinase Sgk1 (Homo sapiens) (UniProt O00141).
T1 sequence (whole entry): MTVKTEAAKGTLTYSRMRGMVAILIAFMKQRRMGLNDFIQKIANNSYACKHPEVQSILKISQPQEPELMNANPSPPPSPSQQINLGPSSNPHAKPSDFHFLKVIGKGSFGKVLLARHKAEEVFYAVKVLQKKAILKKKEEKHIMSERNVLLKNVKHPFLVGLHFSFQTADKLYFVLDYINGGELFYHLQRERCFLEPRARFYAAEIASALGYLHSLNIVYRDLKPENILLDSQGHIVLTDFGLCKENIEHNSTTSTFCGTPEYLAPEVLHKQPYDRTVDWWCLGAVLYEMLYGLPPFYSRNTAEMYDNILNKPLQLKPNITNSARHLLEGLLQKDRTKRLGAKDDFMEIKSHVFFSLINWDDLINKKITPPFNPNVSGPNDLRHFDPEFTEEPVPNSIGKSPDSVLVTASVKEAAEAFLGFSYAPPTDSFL
The settings on record: at 0.1 µM.

Assay [3] concerns the target T1, Serine/threonine-protein kinase Sgk1 (Homo sapiens). The following applies: at 1 µM.
Assay [4] has as its target T2, Serine/threonine-protein kinase Sgk2 (Homo sapiens) (UniProt Q9HBY8).
T2 sequence (whole entry): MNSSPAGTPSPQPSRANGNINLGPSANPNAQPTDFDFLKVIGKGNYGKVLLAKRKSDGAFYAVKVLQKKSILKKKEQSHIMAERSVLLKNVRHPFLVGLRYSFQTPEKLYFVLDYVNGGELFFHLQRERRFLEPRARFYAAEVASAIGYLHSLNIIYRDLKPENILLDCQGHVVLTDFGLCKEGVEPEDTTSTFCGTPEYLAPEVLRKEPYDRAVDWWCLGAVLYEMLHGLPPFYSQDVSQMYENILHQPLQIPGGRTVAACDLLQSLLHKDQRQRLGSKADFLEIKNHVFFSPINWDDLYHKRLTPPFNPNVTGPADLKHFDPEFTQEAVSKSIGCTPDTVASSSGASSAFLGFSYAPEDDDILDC
The following applies: at 0.1 µM.

For assay [5], the target named is T2, Serine/threonine-protein kinase Sgk2 (Homo sapiens). The following applies: at 1 µM.
Assay [6] has as its target T3, Serine/threonine-protein kinase Sgk3 (Homo sapiens) (UniProt Q96BR1).
T3 sequence (whole entry): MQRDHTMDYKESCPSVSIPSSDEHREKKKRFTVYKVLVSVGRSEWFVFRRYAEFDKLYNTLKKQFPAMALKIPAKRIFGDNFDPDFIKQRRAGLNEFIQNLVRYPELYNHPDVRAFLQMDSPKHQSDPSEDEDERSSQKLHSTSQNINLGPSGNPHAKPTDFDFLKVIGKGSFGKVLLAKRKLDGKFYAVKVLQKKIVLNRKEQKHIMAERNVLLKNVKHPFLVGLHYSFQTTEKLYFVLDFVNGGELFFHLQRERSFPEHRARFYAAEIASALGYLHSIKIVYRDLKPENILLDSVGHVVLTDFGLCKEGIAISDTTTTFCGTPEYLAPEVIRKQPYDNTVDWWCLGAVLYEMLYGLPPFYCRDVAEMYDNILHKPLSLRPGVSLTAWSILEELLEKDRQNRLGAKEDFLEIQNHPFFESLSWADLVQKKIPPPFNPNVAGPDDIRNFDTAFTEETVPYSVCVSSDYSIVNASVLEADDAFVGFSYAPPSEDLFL
The following applies: at 0.1 µM.

The target in assay [7] is T3, Serine/threonine-protein kinase Sgk3 (Homo sapiens). The following applies: at 1 µM.
Assay [8] addresses 5'-AMP-activated protein kinase catalytic subunit alpha-1 (Homo sapiens) (UniProt Q13131). The following applies: at 0.1 µM.
Assay [9] shares this target. The settings on record: at 1 µM.
The target in assay [10] is 5'-AMP-activated protein kinase catalytic subunit alpha-2 (Homo sapiens) (UniProt P54646). The following applies: at 0.1 µM.
Chain of 5'-AMP-activated protein kinase catalytic subunit alpha-2 (Homo sapiens) (P54646 whole entry, looked up): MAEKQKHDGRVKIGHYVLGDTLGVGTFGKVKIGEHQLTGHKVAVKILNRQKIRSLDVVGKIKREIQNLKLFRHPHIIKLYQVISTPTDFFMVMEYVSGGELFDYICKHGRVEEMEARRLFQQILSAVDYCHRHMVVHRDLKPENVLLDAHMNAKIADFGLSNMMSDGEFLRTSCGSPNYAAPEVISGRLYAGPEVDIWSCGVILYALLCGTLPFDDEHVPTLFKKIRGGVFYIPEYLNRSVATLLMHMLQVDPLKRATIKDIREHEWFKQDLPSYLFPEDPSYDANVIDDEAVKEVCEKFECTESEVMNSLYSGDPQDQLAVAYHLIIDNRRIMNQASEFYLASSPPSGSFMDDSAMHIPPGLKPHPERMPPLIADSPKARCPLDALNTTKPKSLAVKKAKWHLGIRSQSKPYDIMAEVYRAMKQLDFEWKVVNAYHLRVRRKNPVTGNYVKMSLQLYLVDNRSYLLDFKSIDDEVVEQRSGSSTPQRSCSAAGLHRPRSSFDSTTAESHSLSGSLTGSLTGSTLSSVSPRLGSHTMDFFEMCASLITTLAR
For assay [11] the target is unchanged. The settings on record: at 1 µM.
Assay [12] concerns the target T4, NUAK family SNF1-like kinase 1 (Homo sapiens) (UniProt O60285).
T4 sequence (whole entry): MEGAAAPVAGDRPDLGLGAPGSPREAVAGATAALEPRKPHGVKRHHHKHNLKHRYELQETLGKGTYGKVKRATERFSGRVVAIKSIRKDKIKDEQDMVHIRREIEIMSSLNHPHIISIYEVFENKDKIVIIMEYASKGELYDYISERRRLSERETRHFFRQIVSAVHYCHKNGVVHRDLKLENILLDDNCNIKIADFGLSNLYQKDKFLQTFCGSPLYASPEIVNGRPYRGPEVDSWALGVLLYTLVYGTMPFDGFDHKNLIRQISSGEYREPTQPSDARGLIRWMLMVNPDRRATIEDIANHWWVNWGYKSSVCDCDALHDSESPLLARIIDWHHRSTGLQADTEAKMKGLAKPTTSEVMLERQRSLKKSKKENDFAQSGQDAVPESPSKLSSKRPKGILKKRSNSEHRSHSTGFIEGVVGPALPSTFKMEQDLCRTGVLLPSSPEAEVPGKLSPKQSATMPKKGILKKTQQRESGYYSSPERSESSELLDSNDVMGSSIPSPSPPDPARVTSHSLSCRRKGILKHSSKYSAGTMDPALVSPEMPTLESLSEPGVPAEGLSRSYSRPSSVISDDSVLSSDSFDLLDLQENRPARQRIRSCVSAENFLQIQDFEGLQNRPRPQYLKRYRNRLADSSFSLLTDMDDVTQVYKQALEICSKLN
The following applies: at 0.1 µM.

For assay [13], the target named is T4, NUAK family SNF1-like kinase 1 (Homo sapiens). The following applies: at 1 µM.
Assay [14] deals with T5, Serine/threonine-protein kinase BRSK1 (Homo sapiens) (UniProt Q8TDC3).
T5 sequence (whole entry): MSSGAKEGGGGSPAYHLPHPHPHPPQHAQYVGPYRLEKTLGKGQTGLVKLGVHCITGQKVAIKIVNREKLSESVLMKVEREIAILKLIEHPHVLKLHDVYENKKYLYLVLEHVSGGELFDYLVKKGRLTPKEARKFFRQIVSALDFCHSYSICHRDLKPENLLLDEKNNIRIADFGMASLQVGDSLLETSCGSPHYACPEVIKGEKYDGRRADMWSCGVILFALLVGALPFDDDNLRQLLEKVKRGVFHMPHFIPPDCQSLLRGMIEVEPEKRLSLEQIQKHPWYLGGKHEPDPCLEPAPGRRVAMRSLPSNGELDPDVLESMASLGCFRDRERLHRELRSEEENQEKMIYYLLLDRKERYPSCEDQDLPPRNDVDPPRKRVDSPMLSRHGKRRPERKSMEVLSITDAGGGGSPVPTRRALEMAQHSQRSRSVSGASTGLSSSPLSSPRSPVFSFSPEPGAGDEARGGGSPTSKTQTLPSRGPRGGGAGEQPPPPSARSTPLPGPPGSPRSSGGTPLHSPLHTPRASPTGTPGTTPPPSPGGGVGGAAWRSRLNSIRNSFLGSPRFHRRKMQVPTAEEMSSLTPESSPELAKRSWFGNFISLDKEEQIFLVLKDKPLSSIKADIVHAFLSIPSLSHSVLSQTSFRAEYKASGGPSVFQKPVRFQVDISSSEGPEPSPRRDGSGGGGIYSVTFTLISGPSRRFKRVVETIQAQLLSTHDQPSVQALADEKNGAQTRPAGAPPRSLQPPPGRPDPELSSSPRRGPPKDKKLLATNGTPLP
The settings on record: at 0.1 µM.

Assay [15] addresses T5, Serine/threonine-protein kinase BRSK1 (Homo sapiens). The settings on record: at 1 µM.
In assay [16] the target is T6, Serine/threonine-protein kinase BRSK2 (Homo sapiens) (UniProt Q8IWQ3).
T6 sequence (whole entry): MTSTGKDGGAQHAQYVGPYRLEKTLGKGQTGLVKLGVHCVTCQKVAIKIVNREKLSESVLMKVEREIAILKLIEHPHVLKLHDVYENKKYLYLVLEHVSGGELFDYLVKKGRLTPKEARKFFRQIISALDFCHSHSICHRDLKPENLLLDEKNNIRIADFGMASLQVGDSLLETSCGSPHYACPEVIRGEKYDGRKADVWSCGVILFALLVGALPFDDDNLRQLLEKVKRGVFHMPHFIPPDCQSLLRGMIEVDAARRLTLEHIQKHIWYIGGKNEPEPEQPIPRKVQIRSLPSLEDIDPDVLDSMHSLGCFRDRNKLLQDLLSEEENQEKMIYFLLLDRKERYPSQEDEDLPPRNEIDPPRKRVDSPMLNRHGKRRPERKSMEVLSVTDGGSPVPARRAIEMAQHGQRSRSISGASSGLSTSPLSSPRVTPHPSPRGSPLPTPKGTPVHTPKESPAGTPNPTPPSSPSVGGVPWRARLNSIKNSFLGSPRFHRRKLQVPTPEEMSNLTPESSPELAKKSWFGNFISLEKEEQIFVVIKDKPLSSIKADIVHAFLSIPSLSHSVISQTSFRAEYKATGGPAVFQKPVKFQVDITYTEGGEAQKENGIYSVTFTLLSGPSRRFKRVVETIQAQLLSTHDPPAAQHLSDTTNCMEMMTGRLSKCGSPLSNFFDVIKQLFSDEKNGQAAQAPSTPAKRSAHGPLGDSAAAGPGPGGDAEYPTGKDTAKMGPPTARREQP
The settings on record: at 0.1 µM.

Assay [17] addresses T6, Serine/threonine-protein kinase BRSK2 (Homo sapiens). The settings on record: at 1 µM.
The target in assay [18] is Calcium/calmodulin-dependent protein kinase type 1D (Homo sapiens) (UniProt Q8IU85). The settings on record: at 0.1 µM.
Chain of Calcium/calmodulin-dependent protein kinase type 1D (Homo sapiens) (Q8IU85 whole entry, looked up): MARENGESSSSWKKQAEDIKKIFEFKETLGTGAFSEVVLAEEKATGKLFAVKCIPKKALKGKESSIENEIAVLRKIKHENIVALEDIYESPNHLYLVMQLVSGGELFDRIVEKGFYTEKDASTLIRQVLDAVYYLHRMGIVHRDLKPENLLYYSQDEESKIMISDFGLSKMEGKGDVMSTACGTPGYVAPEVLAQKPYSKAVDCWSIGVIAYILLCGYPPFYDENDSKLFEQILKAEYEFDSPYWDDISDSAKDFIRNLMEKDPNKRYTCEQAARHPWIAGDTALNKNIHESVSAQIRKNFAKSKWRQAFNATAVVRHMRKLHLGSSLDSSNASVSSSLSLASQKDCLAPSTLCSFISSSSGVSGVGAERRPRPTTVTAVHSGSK
Assay [19] shares this target. The settings on record: at 1 µM.
Assay [20] deals with Calcium/calmodulin-dependent protein kinase type II subunit alpha (Homo sapiens) (UniProt Q9UQM7). The following applies: at 0.1 µM.
Chain of Calcium/calmodulin-dependent protein kinase type II subunit alpha (Homo sapiens) (Q9UQM7 whole entry): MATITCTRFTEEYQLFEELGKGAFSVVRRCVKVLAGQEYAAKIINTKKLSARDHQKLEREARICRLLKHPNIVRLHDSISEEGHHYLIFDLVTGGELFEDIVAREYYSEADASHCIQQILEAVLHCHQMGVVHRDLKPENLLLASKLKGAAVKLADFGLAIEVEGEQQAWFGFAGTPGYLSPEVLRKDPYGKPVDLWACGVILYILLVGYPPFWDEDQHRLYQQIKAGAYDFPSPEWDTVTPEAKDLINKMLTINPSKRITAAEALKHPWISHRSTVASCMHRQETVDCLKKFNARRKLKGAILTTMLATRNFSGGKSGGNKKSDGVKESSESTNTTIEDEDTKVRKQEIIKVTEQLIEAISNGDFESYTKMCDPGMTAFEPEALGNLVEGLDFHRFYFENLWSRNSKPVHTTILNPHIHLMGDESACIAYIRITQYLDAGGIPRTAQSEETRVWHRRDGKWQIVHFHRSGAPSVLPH

The structures appear in SMILES notation.

Chain of 5'-AMP-activated protein kinase catalytic subunit alpha-1 (Homo sapiens) (Q13131 whole entry, looked up): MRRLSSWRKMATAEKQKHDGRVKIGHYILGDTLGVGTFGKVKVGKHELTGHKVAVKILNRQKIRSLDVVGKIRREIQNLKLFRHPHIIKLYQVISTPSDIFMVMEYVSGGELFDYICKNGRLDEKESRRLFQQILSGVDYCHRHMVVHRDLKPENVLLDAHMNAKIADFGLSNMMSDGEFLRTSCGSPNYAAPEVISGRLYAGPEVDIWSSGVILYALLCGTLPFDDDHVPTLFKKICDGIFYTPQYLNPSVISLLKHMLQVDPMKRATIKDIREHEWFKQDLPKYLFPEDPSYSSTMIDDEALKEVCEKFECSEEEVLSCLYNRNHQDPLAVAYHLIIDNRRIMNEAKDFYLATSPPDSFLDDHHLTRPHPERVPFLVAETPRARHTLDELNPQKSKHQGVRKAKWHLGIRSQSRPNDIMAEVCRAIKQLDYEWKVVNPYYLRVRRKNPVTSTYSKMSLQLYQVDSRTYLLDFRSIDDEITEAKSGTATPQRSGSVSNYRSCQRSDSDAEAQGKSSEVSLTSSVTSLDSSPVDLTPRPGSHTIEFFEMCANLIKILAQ
Chain of Ribosomal protein S6 kinase alpha-6 (Homo sapiens) (Q9UK32 whole entry): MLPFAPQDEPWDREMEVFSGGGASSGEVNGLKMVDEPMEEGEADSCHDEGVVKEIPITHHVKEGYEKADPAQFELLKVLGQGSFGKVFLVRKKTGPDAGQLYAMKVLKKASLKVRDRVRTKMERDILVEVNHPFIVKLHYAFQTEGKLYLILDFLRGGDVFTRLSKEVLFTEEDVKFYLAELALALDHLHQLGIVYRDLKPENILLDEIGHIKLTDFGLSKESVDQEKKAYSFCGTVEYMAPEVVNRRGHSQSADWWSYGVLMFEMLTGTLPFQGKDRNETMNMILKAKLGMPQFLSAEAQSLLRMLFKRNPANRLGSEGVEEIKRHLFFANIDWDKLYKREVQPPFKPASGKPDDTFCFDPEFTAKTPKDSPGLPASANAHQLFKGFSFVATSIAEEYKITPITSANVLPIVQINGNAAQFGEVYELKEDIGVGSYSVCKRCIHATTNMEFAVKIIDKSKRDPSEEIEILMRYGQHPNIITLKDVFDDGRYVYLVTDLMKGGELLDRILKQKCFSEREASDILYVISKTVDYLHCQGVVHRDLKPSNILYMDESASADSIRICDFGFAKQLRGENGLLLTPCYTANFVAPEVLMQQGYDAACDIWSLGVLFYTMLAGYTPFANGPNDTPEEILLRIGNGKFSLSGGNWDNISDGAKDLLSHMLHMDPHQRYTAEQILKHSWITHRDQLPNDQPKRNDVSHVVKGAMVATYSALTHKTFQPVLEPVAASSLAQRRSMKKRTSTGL

The term inhibition denotes the relative decrease from the control value, in per cent. On to `CN(C)c1cc2c(Nc3ccc4nc(Cc5ccccc5)[nH]c4c3)ncnc2cn1`, for which the inhibition in assay [1] is 3.9%; in [2], 3.83%; in [3], 2.79%; in assay [4], 2.52%; in [5], 6.52%; in [6] it was 3.71%. The inhibition in [7] came out at 4.16%; in assay [8] it was 4.31%; in [9] it was 3.22%; in assay [10], 4.92%; in assay [11] it was 4.85%; in assay [12] it was 0.74%. Besides, the inhibition in assay [13] turned out to be 1.76%; in [14] it was 3.31%; in assay [15], 4.38%; in assay [16], 3.85%; in assay [17] it was 4.52%; in assay [18] it was 1.13%. Further, the inhibition in assay [19] is 0.72%; in assay [20], 4.11%.
As for `COc1ccc(-c2nn3ncccc3c2-c2ccnc(Nc3ccc(Cl)c(C(F)(F)F)c3)n2)cc1`, the inhibition was 0.85% in assay [1]; 1.68% in assay [2]; 4.61% in assay [3]; -2.66% in assay [4]; 0.76% in assay [5]; 2.3% in assay [6]. The inhibition was 2.89% in assay [7]; 2.31% in assay [8]; 2.56% in assay [9]; 0.17% in assay [10]; -8.45% in assay [11]; -1.07% in assay [12]. Moreover, the inhibition in assay [13] was -2.34%; in assay [14] it was 1.4%; in assay [15], 1.98%; in [16], 2.7%; in [17], 4.49%; in assay [18] it was -0.51%. Further, the figures for the inhibition in [19] and in assay [20] were -1.4% and 1.97%, respectively.
`CCn1c(-c2nonc2N)nc2c(N3CCCC3)nccc21`: the inhibition in assay [1] is -0.13%; in assay [2] it was 0.28%; in assay [3], -1.03%; in [4], -2.98%; in assay [5], 2.83%; in assay [6] it was -0.79%. The inhibition in assay [7] was -0.02%; in [8], -0.36%; in assay [9], 0.11%; in [10] it was -8%; in assay [11] it was 0.77%; in assay [12], 4.51%. The inhibition is 0.95% in assay [13]; 1.14% in assay [14]; 1.31% in assay [15]; 1.48% in assay [16]; 3.56% in [17]; -0.31% in [18]. For the same compound, the inhibition in [19] was -0.81%; in [20], -1.53%.
For `O=C1NC(=O)C(c2ccccc2Cl)=C1Nc1cccc(O)c1`, the inhibition in [1] stood at 7.12%; in assay [2], 1.25%; in assay [3], 2.8%; in [4] it was 0.71%; in assay [5] it was 1.41%; in assay [6], 4.44%. The inhibition in assay [7] is 0.72%; in [8], 1.85%; in [9], 5.89%; in assay [10] it was -0.21%; in [11], 4.22%; in [12], 0.82%. Also, the inhibition is 12.4% in assay [13]; 1.18% in assay [14]; 6.4% in assay [15]; 1.63% in assay [16]; 8.81% in [17]; 1.44% in assay [18]. The inhibition in assay [19] stood at 4.28%; in assay [20] it was 3.22%.
